Vaccinia Venus – vaccinia inhibition (Venus reporter); Vaccinia virus Venus reporter expression, fluorescence; Potency, µM (doses to about 36.5 µM), usual class: inhibitors; actives 0.46% (n = 330,000); AID 720580; calls by dose curve; tested in A549 cells; also: nearly all actives have a fitted effect of over 30% in size
HCV inhibitor – HCV inhibition | Huh7.5.1 HCVcc-Cre infection, luciferase reporter, 44 h | Potency, µM (series often up to 41.8 µM), actives largely listed as inhibitors | actives 3.4% (n = 340,000) | AID 651820; active = well fitted inhibition curve with a large enough effect; inconclusive = small, poorly fitted or top-dose-only effect, or another doubt; inactive = no such curve, though single readings can be large or run the other way
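Luciferase read-out (15 sec integration) after a 15 min room-temperature substrate step quantifies HCVcc-Cre infection. Cells, 1,000 per well, had compound added 4 h post-plating, then virus at ~0.5 moi, and were cultured 44 h.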
Vaccinia mCherry – inhibitors of vaccinia virus infection (mCherry reporter signal); Vaccinia virus mCherry reporter infection, fluorescence; Potency, µM (highest dose often 36.5 µM), hits mostly inhibitors; actives 0.63% (n = 310,000); AID 720579; calls by dose curve; tested in A549 cells; also: nearly all actives have a fitted effect of over 35% in size
Lassa entry inh – Lassa virus entry inhibition; Lassa virus pseudotype entry inhibition, cell reporter; Potency, µM (titrated, usually from 37.9 µM), hits mostly inhibitors; actives 1.2% (n = 300,000); calls by dose curve; tested in HEK293 cells; also: nearly all actives have a fitted effect of over 50% in size
MARV entry inh – blocks Marburg virus binding to or entry into cells | Marburg virus pseudotyped entry inhibition, cell reporter | Potency, µM (doses to about 37.8 µM), most hits filed as inhibitors | actives 1.8% (n = 300,000) | AID 540276; calls by dose curve; tested in HEK293 cells
Numbers stand for hits; i = inactive; ? = inconclusive; nt = not tested or not shown; ! = not active in a repeat; [ ] = remark or other dose. Only some compounds are listed: those with a hit (about 4.6% of all), similar ones and a draw of the others.

SMILES	Vaccinia Venus	HCV inhibitor	Vaccinia mCherry	Lassa entry inh	MARV entry inh
COC(=O)C1=C(C)N(Cc2ccccc2)C(=NCC(C)C)NC1c1cccc(F)c1 (stereo not drawn)	nt	nt	nt	?	i
CC(NC(=S)NC1CCCCC1)c1ccc(C(C)(C)C)cc1 (stereo not drawn)	?	?	i	?	?
Cc1cccc(CN2C(=O)N/C(=C/c3cc(C)n(-c4ccccn4)c3C)C2=O)c1	i	1.8µM	i	i	i
O=C(NCCO)C(=O)NCC(c1ccc2c(c1)OCO2)N1CCOCC1 (stereo not drawn)	i	nt	i	i	nt
CCN1CCN(c2nnc(-c3ccc(F)cc3)c3ccccc23)CC1	?	2.8µM	i	i	?
CCCn1c2c(c(O)c(C(=O)Nc3ncccc3C)c1=O)CCCC2	nt	11µM	nt	i	i
O=C(c1ccc(-c2nc3ccccc3s2)o1)N1CCN(c2ccccc2O)CC1	i	?	i	?	?
CCC(=O)Nc1cccc(C(=O)/C=C/c2ccccc2)c1	i	i	nt	10µM	?
O=C(CCn1cnc2ccccc21)N/N=C/C=C/c1ccccc1	i	i	i	i	?
CN(C)CCNc1nc2sc3c(c2c(=O)n1-c1ccccc1)CCCCC3	i	i	i	i	?
O=C(NC(=S)Nc1ccc(N2CCOCC2)cc1)c1ccccc1	i	i	i	i	?
CNC(=O)C[C@H](C(=O)O)c1ccc(OC(C)C)cc1	nt	nt	nt	nt	i
C=C1C2CC[C@@]3(C)C(c4ccoc4)OC(=O)C[C@@]13OC1CC(OC(C)=O)C(C)(C)C(CC(=O)OC)[C@@]12C (stereo partly drawn)	i	nt	i	nt	nt
COc1cccc(CN(C)C(=O)c2cccc(S(=O)(=O)NCc3ccccc3)c2)c1OC	i	i	i	?	i
Cn1c(COc2ccccc2Br)nc2ccccc21	nt	i	nt	nt	nt
CCCCN(C(=O)c1cccc2c(=O)c(C)c(-c3ccccc3)oc12)c1ccccc1	nt	?	nt	12µM	?
Oc1ccccc1/C=N/Nc1cc(N2CCCC2)nc(N2CCCC2)n1	?	?	?	?	2.3µM
CC(C)(C)NCC(O)(c1ccc(Cl)cc1)c1ccc(Cl)cc1	i	?	?	?	3.2µM
CC(=O)Oc1c(S(=O)(=O)c2ccccc2)c(C)nn1C(C)(C)C	nt	i	nt	?	i
CCCC(=O)NC(c1ccc(N(C)C)cc1)c1c(O)ccc2ccccc12 (stereo not drawn)	i	i	i	i	?
C/C(=N/NC(=O)c1ccc(C(C)(C)C)cc1)c1ccccn1	?	3.5µM	2.8µM	?	?
CCn1cc(C(=O)O)c(=O)c2c1CC(N1CCNCC1)=C(F)C2	nt	nt	nt	nt	i
CCC1CN(CCNC(=O)C(C)(C)O)Cc2cc(OC)ccc2O1 (stereo not drawn)	i	nt	i	nt	nt
COc1ccc(Nc2nc(N3CCCCC3)nc(N3CCCCC3)n2)c(OC)c1	nt	i	nt	i	i
c1cc2c(cc1C1=NNC(=NC3CC3)SC1)OCCO2	nt	i	nt	0.291µM	0.326µM
SMILES	Vaccinia Venus	HCV inhibitor	Vaccinia mCherry	Lassa entry inh	MARV entry inh
COc1ccccc1N1CCN(CC(O)COc2cccc3ccccc23)CC1 (stereo not drawn)	i	i	i	21µM!	?
Cc1cc(-c2ccccc2)nc(N2CCN(c3ccccn3)CC2)n1	i	?	i	4.6µM	9.2µM
Cc1nc(N/N=C/c2cccc([N+](=O)[O-])c2)cc(N2CCCCC2)n1	i	nt	i	nt	nt
Clc1cccc(-c2ccc(-c3nc4ccccn4c3NCc3ccccc3)cc2)c1	?	14µM	?	nt	nt
Cc1cc2n(n1)CCC(=O)N2Cc1ccc(C(=O)Nc2cc(Cl)ccc2C)cc1	i	nt	i	?	nt
COc1ccc([C@@H]2Sc3ccccc3N(CCN(C)C)C(=O)[C@@H]2OC(C)=O)cc1	i	i[8.37 µM]	i	2.31µM	?
CC(C)CNC(=O)Cn1c(=O)c2c(ncn2CC(C)C)n(Cc2ccccc2)c1=O	i	11.2µM	i	?	i
Oc1cccc(/C=N/Nc2cc(N3CCOCC3)nc(N3CCOCC3)n2)c1	?	?	?	?	2.6µM
C/C(=N\NC(=O)c1cc2c(s1)CCC(C)C2)c1ccncc1 (stereo not drawn)	i	25µM	i	i	?
COc1ccccc1NS(=O)(=O)c1cccc(NC(=O)C2CC(=O)N(Cc3ccccc3)C2)c1 (stereo not drawn)	i	14µM	i	?	?
CC(C)=CCC/C(C)=C/CNC(=O)C[C@H]1C[C@H](C(=O)N2CCOCC2)[C@@]2(C)c3[nH]c4cc(CCC(=O)N(C)C)ccc4c3CCN2C1=O	i	?	?	nt	i
COc1cccc(-c2csc(N3CCN(C(=S)Nc4ccccc4OC)CC3)n2)c1	i	?	i	i	i
